Inconclusive results are not listed. Calls of active or inactive are those of the source. Unless noted, calls follow the shape of the dose curve; as a rule, active = well fitted curve in either direction with a large enough effect (not every such curve was filed as active); inconclusive = small, poorly fitted or top-dose-only effect, or another doubt; inactive = flat fitted curve, though single readings scatter.
What was measured:
[1] = molecular target: Lysosomal acid glucosylceramidase (Homo sapiens) (UniProt P04062); experiment: Glucocerebrosidase-p2 (AID 348; in the data active = potency below about 10 µM; also: potency is read from the fitted curve at half-maximal effect); conditions: purified GBA, blue fluorogenic substrate, 40 min
Chain of Lysosomal acid glucosylceramidase (Homo sapiens) (P04062 whole entry, looked up): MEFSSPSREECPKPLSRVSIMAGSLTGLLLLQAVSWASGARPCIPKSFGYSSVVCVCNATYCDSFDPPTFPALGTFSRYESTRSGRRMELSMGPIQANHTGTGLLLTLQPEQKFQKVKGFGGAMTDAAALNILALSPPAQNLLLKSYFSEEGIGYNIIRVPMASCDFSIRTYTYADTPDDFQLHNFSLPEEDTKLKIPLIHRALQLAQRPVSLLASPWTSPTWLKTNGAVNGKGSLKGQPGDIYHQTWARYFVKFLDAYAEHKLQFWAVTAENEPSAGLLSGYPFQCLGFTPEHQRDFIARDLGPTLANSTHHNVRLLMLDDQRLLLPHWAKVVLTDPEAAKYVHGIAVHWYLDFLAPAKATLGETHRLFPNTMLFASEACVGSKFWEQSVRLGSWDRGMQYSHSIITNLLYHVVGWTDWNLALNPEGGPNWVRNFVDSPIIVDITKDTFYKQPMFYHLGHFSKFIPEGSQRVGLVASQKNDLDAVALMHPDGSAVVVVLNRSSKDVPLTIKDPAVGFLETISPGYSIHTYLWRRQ
Summary of the method: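 Normal human glucocerebrosidase (0.2 nM) with blue fluorogenic substrate (80 uM final) in citrate/phosphate pH 5.9 with 10mM sodium taurocholate, 0.01% tween-20; 40 min RT, NaOH/glycine stop; fluorescence Ex 365/Em 440; AC50 from a titration from 0.6 nM upwards.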

[2] = AP1 Signaling Pathway (AID 357); conditions: ME-180 AP-1-bla reporter, EGF-induced, beta-lactamase ratio, 5 h; at 7.69 µM (top of the series) unless noted;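 also: ME-180 reporter cells stimulated with EGF at its EC50 level; % is scaled to controls: 0 for no effect and ±100 for the full control effect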
Summary of the method: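 In this screen, ME-180 cells in Opti-MEM with 0.5% dialyzed FBS received EC50 EGF and compound titrations for 5 h. AP-1 reporter beta-lactamase was detected via CCF4 ratio, giving AC50 for positive and negative modulators.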

[3] = molecular target: Cytochrome P450 1A2 (Homo sapiens) (UniProt P05177); experiment: p450-cyp1a2 (AID 410; calls by dose curve; also: potency is read from the fitted curve at half-maximal effect;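 as to activity change, negative = inhibition: -100% = full effect of reference inhibitor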); conditions: recombinant CYP1A2, luciferin-ME demethylation, luminescence; series mostly up to 57 µM
Chain of Cytochrome P450 1A2 (Homo sapiens) (P05177 whole entry, looked up): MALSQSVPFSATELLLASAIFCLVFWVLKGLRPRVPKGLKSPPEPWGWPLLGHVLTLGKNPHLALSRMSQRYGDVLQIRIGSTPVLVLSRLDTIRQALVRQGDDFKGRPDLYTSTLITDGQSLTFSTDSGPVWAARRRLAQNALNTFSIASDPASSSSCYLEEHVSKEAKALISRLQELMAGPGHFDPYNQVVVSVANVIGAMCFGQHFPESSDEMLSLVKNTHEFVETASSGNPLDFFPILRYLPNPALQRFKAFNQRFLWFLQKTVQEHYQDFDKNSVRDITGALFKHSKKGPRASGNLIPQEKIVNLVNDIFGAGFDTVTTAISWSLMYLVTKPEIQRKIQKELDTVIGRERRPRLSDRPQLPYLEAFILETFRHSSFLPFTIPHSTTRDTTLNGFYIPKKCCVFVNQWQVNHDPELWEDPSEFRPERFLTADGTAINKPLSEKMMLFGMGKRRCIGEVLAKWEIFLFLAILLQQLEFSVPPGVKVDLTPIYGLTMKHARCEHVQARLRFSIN
Summary of the method: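 20nM CYP1A2, 100uM Luciferin-ME (=Km), 100mM KPO4; cpd 10 min RT; +NADPH regen, 60 min RT; stop/detect 20 min; luminescence. Normalized to furafylline 57 uM = full inhibition.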

[4] = NFAT Signaling Pathway (AID 444); conditions: Jurkat NFAT-bla M1, carbachol, beta-lactamase ratio, 5 h; at 7.69 µM (top of the series) unless noted;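 also: carbachol stimulus at about its EC50 of 1 µM final; % is scaled to controls: 0 for no effect and ±100 for the full control effect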
Summary of the method: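 Read-out: CCF4 FRET ratio (460 nm/530 nm) after 1 h RT dye loading, used for %activity and AC50 from titration series. Cells: Jurkat NFAT-β-lactamase/M1 line, treated with compound plus 1 uM carbachol for 5 h, 37 °C.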

[5] = Stat Signaling Pathway (AID 446); conditions: ME-180 SIE beta-lactamase reporter, IL-6 stimulated, 5 h; at 7.69 µM (top of the series) unless noted;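 also: ME-180 cervical cancer cells given 40 pM IL-6 alongside compound; SIE-controlled beta-lactamase reporter measured as 460/530 nm FRET emission ratio; % is scaled to controls: 0 for no effect and ±100 for the full control effect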
Summary of the method: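 Normalization used AC90 stimulation (300 pM IL-6) and AC90 inhibition (125 nM pan-JAK inhibitor at 40 pM IL-6). The underlying signal is SIE-driven beta-lactamase in ME-180 cells after 5 h IL-6 exposure with compound.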

[6] = molecular target: Glucocorticoid receptor (Homo sapiens) (UniProt P04150); experiment: GR-EFC Redistribution (AID 451; calls by dose curve; also: potency is read from the fitted curve at half-maximal effect); conditions: CHO-K1 GR-EFC translocation, beta-gal luminescence, 2 h
Chain of Glucocorticoid receptor (Homo sapiens) (P04150 whole entry, looked up, the tested form may be a part): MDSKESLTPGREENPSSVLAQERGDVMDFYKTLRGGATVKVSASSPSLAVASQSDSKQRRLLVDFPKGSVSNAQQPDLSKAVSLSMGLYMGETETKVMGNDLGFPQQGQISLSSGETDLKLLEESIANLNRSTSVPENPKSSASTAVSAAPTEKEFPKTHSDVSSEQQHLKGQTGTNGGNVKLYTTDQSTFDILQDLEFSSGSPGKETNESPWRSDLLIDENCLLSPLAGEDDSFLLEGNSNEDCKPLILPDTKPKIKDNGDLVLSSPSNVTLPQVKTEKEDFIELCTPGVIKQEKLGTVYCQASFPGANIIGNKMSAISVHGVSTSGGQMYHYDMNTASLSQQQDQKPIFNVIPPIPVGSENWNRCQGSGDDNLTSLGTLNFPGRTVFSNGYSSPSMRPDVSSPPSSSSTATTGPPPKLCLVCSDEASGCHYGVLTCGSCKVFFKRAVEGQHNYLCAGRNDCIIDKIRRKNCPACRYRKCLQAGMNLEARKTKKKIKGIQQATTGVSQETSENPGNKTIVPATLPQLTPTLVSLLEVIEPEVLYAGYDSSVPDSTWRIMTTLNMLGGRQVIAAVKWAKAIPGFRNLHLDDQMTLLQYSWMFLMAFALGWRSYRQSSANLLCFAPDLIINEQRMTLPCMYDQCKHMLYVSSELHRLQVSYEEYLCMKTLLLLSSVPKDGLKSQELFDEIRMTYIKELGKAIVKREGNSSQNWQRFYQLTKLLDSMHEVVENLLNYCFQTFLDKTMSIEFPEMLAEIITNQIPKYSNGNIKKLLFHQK
Summary of the method: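 Translocation of GR-ED fusion to nuclear EA restores b-gal, read by luminescence after 1 h room-temperature detection. Engineered CHO-K1 biosensor cells, 1,000/well, exposed 2 h at 37 C to titrations up to 46 uM final.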

[7] = molecular target: Mitogen-activated protein kinase 10 (Mus musculus) (UniProt Q61831); experiment: JNK3 AlphaScreen Assay (AID 530); conditions: JNK3 lysate, c-Jun phosphorylation; series mostly up to 57.1 µM;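 also: kinase came from lysate of stimulated human HepG2 cells; signal reports phosphorylation of biotinylated GST-cJun 1-79 at Ser73 with 10 µM ATP; % is scaled to controls: 0 for no effect and ±100 for the full control effect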
Summary of the method: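 Kinase buffer: 20 mM Tris-HCl pH 7.6, 10 mM MgCl2, 1 mM DTT, 0.1 mM Na3VO4, 0.01% Tween-20; ATP 10 uM. Substrate biotin-GST-cJun(1-79), enzyme from activated HepG2 lysates. Detection by Ser73 phospho-antibody AlphaScreen.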

[8] = molecular target: 3',5'-cyclic-AMP phosphodiesterase 4B (Homo sapiens) (UniProt Q07343); experiment: qHTS Assay for Inhibitors of PDE-IV (AID 607; active = well fitted activation curve with a large enough effect in the main read-out, with a control signal flat, not every such curve was filed as active; also: % of control where 0% means no effect); conditions: HEK293 ACTOne CNG channel cells, membrane potential fluorescence; series mostly up to 22.9 µM
Chain of 3',5'-cyclic-AMP phosphodiesterase 4B (Homo sapiens) (Q07343 whole entry, looked up): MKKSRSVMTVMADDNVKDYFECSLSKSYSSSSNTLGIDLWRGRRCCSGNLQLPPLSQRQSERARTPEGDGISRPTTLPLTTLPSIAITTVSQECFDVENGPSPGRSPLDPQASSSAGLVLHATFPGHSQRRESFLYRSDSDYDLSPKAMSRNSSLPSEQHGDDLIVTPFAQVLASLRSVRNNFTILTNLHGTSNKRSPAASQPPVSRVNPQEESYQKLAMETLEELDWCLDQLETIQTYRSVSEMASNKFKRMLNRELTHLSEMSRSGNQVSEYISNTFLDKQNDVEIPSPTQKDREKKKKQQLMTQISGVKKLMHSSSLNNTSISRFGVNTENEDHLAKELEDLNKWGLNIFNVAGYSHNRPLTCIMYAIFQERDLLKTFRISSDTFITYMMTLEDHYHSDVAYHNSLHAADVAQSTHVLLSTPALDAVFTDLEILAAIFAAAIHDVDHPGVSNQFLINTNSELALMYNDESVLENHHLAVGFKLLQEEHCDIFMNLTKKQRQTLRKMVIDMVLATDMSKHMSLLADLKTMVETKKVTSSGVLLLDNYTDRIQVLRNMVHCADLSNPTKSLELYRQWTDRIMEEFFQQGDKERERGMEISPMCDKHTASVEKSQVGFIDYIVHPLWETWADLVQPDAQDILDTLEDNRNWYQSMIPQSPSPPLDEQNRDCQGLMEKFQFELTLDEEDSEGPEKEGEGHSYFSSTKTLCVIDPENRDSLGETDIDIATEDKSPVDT
Summary of the method: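 HEK293 ACTOne cells with CNG channel (1000/well), endogenous PDE4; membrane potential dye, compounds up to 22.9 uM final. Fluorescence Ex 535/Em 590; RO 20-1724 (100 uM final) as reference.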

[9] = qHTS Assay for Identification of Small Molecule Agonists for Hypoxia Response Element Signaling Pathway (AID 914; active = well fitted activation curve with a large enough effect in the signal ratio, with a control signal flat, not every such curve was filed as active; the % refers to the signal ratio; also: % of control where 0% means no effect); conditions: ME-180 (cervical carcinoma) HRE-bla reporter, beta-lactamase ratio, CoCl2, 17 h; activation: stronger effect = higher value
Summary of the method: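 Read-out: CCF4 FRET ratio of 460nm to 530nm emission (excitation 405nm) after 2.5 hours at room temperature, taken from HRE-bla ME-180 cells that had been exposed to compound and EC50 CoCl2 for 17 hours.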

[10] = qHTS Assay for Lipid Storage Modulators (AID 1519; calls by dose curve); conditions: Drosophila S3 cells, BODIPY lipid droplet/cell ratio, laser cytometry, cells loaded with oleic acid; for activity change, negative = inhibition: at 57.5 µM (top of the series)
Summary of the method: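 Cells seeded at 5,000 per well were treated with compounds over a concentration series and loaded with oleic acid (400 uM, as added). Lipid droplet fluorescence (488 nm excitation, 500-530 nm channel) was read by laser-scanning cytometry and normalized to 20 uM Triacsin C.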

[11] = Primary qHTS for small molecule stabilizers of the endoplasmic reticulum resident proteome: Secreted ER Calcium Modulated Protein (SERCaMP) assay (AID 1508630; active = well fitted curve in the direction sought with a large enough effect; an effect the other way counts as inactive or inconclusive; also: % is scaled to controls: 0 for no effect and ±100 for the full control effect); conditions: SH-SY5Y GLuc-SERCaMP (Gaussia luciferase released on ER calcium loss) secretion, thapsigargin, luminescence; series mostly up to 38.4 µM
Summary of the method: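 The SH-SY5Y reporter protocol was run at 3 concentrations up to 38.3 uM (primary) or 11 concentrations (follow-up): 16 h compound, 100 nM thapsigargin for 4 h, then extracellular luciferase luminescence.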

[12] = molecular target: Cytochrome P450 3A4 (Homo sapiens) (UniProt P08684); experiment: qHTS Assay for Activators of Cytochrome P450 3A4 (AID 885; active = well fitted curve in the direction sought with a large enough effect; an effect the other way counts as inactive or inconclusive; also: nearly all actives have a fitted effect of over 65% in size); conditions: recombinant CYP3A4, Luciferin-PPXE luminescence, 60 min; series mostly up to 57.1 µM
Chain of Cytochrome P450 3A4 (Homo sapiens) (P08684 whole entry, looked up): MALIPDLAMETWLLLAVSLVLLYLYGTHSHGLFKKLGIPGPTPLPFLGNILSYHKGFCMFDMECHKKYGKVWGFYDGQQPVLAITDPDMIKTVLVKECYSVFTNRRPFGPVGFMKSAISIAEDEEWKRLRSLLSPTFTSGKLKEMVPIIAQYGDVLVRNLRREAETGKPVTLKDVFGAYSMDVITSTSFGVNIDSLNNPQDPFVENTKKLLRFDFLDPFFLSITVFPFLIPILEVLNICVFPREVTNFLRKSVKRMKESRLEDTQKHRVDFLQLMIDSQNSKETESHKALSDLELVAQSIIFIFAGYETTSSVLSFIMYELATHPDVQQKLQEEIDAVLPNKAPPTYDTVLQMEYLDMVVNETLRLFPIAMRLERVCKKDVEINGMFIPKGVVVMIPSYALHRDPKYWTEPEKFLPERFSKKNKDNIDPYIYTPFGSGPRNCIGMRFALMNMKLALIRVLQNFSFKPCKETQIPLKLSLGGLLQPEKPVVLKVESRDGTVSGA
Summary of the method: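 Human CYP3A4 dealkylates Luciferin-PPXE to luciferin, which luciferase detection converts to light. Substrate was at its KM (25uM), buffer 200mM KPO4, reaction 60 min at RT.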

[13] = molecular target: Cytochrome P450 2D6 (Homo sapiens) (UniProt P10635); experiment: qHTS Assay for Inhibitors and Substrates of Cytochrome P450 2D6 (AID 891; active = well fitted curve in the direction sought with a large enough effect; an effect the other way counts as inactive or inconclusive; also: potency is read from the fitted curve at half-maximal effect; nearly all actives have a fitted effect of over 60% in size); conditions: recombinant CYP2D6, luciferin-ME EGE luminescence; series mostly up to 57.1 µM
Chain of Cytochrome P450 2D6 (Homo sapiens) (P10635 whole entry, looked up): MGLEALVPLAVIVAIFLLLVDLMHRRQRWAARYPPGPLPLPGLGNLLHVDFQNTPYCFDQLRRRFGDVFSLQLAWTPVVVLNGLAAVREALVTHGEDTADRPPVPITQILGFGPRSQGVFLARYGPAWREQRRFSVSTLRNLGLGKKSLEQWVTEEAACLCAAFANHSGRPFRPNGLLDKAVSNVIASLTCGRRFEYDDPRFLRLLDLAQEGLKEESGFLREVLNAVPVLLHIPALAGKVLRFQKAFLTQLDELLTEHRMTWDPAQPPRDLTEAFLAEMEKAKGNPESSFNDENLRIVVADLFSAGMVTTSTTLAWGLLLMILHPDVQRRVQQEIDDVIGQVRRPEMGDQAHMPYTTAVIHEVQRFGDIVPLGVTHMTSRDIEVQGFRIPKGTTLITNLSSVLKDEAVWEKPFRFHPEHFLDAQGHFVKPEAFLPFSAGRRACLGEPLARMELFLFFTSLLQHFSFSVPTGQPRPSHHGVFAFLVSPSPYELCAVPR
Summary of the method: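 Luminescent read-out of luciferin formed by 5 nM human CYP2D6 demethylating 30 uM Luciferin-ME EGE (Km level) over 60 min at room temperature after NADPH regeneration addition. Data normalized to full inhibition by 1.43 uM quinidine.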

[14] = molecular target: Cytochrome P450 2C19 (Homo sapiens) (UniProt P33261); experiment: qHTS Assay for Inhibitors and Substrates of Cytochrome P450 2C19 (AID 899; active = well fitted curve in the direction sought with a large enough effect; an effect the other way counts as inactive or inconclusive; also: potency is read from the fitted curve at half-maximal effect; nearly all actives have a fitted effect of over 60% in size); conditions: recombinant CYP2C19, luciferin-H EGE luminescence; series mostly up to 57.1 µM
Chain of Cytochrome P450 2C19 (Homo sapiens) (P33261 whole entry, looked up): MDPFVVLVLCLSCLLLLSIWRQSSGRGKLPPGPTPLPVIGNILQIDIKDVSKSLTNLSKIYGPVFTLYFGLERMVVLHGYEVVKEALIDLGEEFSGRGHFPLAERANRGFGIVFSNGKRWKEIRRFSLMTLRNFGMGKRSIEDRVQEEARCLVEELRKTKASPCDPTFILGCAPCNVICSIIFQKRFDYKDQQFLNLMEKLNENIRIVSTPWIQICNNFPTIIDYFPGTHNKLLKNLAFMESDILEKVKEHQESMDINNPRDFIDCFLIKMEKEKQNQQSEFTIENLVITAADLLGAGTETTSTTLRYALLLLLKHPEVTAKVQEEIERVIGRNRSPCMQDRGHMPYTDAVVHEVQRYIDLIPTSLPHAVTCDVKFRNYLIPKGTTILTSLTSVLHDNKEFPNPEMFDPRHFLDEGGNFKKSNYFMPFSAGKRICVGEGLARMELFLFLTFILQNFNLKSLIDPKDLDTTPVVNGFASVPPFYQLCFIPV
Summary of the method: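 5nM enzyme + 10uM Luciferin-H EGE (=KM), 50mM KPO4; cpd pin-transferred, 10 min 37C; NADPH regen, 60 min 37C; stopped w/ luciferin detection reagent, 20 min; luminescence. Normalized to 57uM ketoconazole (AC100).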

[15] = measured here: cell count channel max response
[16] = measured here: lipid channel max response

Row | SMILES | Potency [1] | activity change, negative = inhibition [2] | Potency [3] | activity change, negative = inhibition [4] | activity, negative = inhibition [5] | Potency [6] | outcome [7] | Potency [8] | activation [9] | activity change, negative = inhibition [10] | max response [10, 15] [%] | max response [10, 16] [%] | Potency [11] | Potency [12] | Potency [13] | Potency [14]
1 | O=C(c1csnn1)N1CCC2(CC1)CN(c1ccccc1)C2 | > 11.4 µM (inactive) | -4.3% (inactive) | inactive | -3.86% (inactive) | 4.17% (inactive) | > 46 µM (inactive) | inactive | inactive | -12.1% (inactive) | 4.49% (inactive) | 13.3 | 20.7 | inactive |  |  | 
2 | COc1ccccc1CN1CC[C@@]2(CCCN(S(C)(=O)=O)C2)C1 | > 11.4 µM (inactive) | 1.48% (inactive) | inactive | -16.9% (inactive) | 5.92% (inactive) | > 46 µM (inactive) | inactive | inactive |  | 4.56% (inactive) | 7.77 | 13.7 | inactive | inactive | 0.316 µM (active) | 
3 | N#Cc1cccc(NC(=O)N2CCC3(CC2)CCN(C(=O)c2csnn2)CC3)c1 | > 11.4 µM (inactive) | -16.5% (inactive) | inactive | 11.9% (inactive) | -0.506% (inactive) | > 46 µM (inactive) | inactive | inactive | -0.636% (inactive) | 5.57% (inactive) | 15 | 22.3 | inactive | inactive |  | 
4 | O=C(Nc1cccc(F)c1)N1CC[C@@]2(CCCNC2)C1 | > 11.4 µM (inactive) | 2.44% (inactive) | inactive | -0.699% (inactive) | -0.756% (inactive) | > 46 µM (inactive) | inactive | inactive | 0.832% (inactive) | 3.99% (inactive) | -1.25 | 6.61 | inactive | inactive |  | 
5 | COc1ncc2nc(-c3cccc(C#N)c3)c(=O)n(CCC#N)c2n1 | > 11.4 µM (inactive) | -2.26% (inactive) | 20 µM (active) | -6.7% (inactive) | -3.36% (inactive) | > 46 µM (inactive) | inactive | inactive | -3.76% (inactive) | 3.8% (inactive) | 14.2 | 20.3 | inactive | inactive |  | 
6 | Cc1noc(C)c1C(=O)N1CCC[C@@]2(CCN(Cc3ccccc3)C2)C1 | > 11.4 µM (inactive) | -8.33% (inactive) | inactive | 4.21% (inactive) | 3.42% (inactive) | > 46 µM (inactive) | inactive | inactive |  | 2.65% (inactive) | 16.8 | 22.2 | inactive | inactive | 7.94 µM (active) | 
7 | O=S(=O)(c1ccccc1)N1CCC2(CCCN(c3ncccn3)C2)CC1 | > 11.4 µM (inactive) | 0.46% (inactive) | 15.8 µM (active) | 5.51% (inactive) | -0.568% (inactive) | > 46 µM (inactive) | inactive | inactive |  | 7.3% (inactive) | -5.51 | 5.88 | inactive | inactive |  | 0.398 µM (active)
8 | O=C(c1ccco1)N1CCC2(CC1)CN(Cc1cc(C(F)(F)F)cc(C(F)(F)F)c1)C2 | > 11.4 µM (inactive) | 5.99% (inactive) | inactive | 15.6% (inactive) | 2.41% (inactive) | > 46 µM (inactive) | inactive | inactive |  | -5.85% (inactive) | 13.1 | 7.42 | inactive |  | 6.31 µM (active) | 
9 | CC(C)CN1CC[C@@]2(CCCN(C(=O)c3csnn3)C2)C1 | > 11.4 µM (inactive) | -0.149% (inactive) | inactive | -1.84% (inactive) | 5.64% (inactive) | > 46 µM (inactive) | inactive | inactive |  | 1.65% (inactive) | -1.75 | 2.01 | inactive | inactive | 0.501 µM (active) | 

Source: PubChem BioAssay (NCATS)
